Shown is part of a subset that was picked to be rich in hits.
ClpP mod = qHTS Assay for Activators of ClpP | AID 651965, 2013 | purified B. subtilis ClpP, FRET peptide cleavage, 20 min | 340,000 tested, 1.9% active | Potency, µM (doses to about 57.5 µM), for the others: top-dose activity change, negative = active | ATP-dependent Clp protease proteolytic subunit (Bacillus subtilis (strain 168)), P80244; active = well fitted falling curve with a large enough effect; inconclusive = small, poorly fitted or top-dose-only effect; inactive = no such curve, though single readings can be large or run the other way; note: potency is the fitted concentration of half-maximal effect; the source files actives as falling curves though it sought activators and does not explain the sign; nearly all actives have a fitted effect of over 65% in size
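FRET quenching reversal measured ClpP activation: 10 microg/mL B. subtilis ClpP at pH 8 with the FRET-FV decapeptide, read at 430 nm after 320 nm excitation. The 20-min minus 0-min signal was scaled between DMSO/no-enzyme wells and ADEP (5.8 microM final).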
N370S GC mod = qHTS Assay for Inhibitors and Activators of N370S glucocerebrosidase as a Potential Chaperone Treatment of Gaucher Disease; Lysosomal acid glucosylceramidase (Homo sapiens), P04062; N370S GC spleen homogenate, 4MU-glucoside fluorescence; Potency, µM (highest dose often 59.4 µM), for the others: top-dose activity change, negative = inhibition, usual class: inhibitors; 330,000 tested, 0.092% active;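 note: potency is the fitted concentration of half-maximal effect; 0% = full enzyme activity and -100% = no enzyme basal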
a7 integrin act = qHTS for Activators of Integrin-Mediated Alleviation for Muscular Dystrophy; Potency, µM (doses to about 38.3 µM), inactives show at the highest dose activation, actives largely listed as activators; alpha7betagal myoblasts, beta-gal FDG fluorescence, 48 h; 350,000 tested, 0.064% active; AID 624291, 2012;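 note: potency is the fitted concentration of half-maximal effect; 100% = response of the positive control SU9516; nearly all actives have a fitted effect of over 60% in size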
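alpha7betagal+/- myoblasts (passage 13, 250/well) treated 48 h at 37C with compounds at 1:260 dilution of DMSO stock. Lysed, then beta-galactosidase activity read as FDG fluorescence (ex 480/em 540) after 30 min, with pre-read for autofluorescence.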
GRP78 ERSR act = qHTS for Inducers of the Endoplasmic Reticulum Stress Response (ERSR) in Human Glioma: qHTS | U87-MG GRP78 promoter luciferase reporter, 16 h | Potency, µM, inactives show at the highest dose activation, usual class: activators | 420,000 tested, 0.02% active; note: potency is the fitted concentration of half-maximal effect; series mostly up to about 76 µM; % of control where 0% means no effect; nearly all actives have a fitted effect of over 35% in size
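Stably transfected U87-MG human glioma cells carrying a GRP78-based luminescent sensor were seeded at 1000 cells/well, pin-dosed with compounds and incubated 16 h. Luciferase reagent was then added, and end-point luminescence was read after 10 min at room temperature.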
Apoferritin bind = qHTS Assay for Identification of Novel General Anesthetics | apoferritin/1-aminoanthracene competitive binding, fluorescence | Ferritin light chain (Equus caballus), P02791 | AID 485281, 2010 | 350,000 tested, 0.074% active | Potency, µM (titrated, usually from 77.5 µM), for the others: at the top dose activity change, negative = displacement, actives largely listed as inhibitors; note: potency is the fitted concentration of half-maximal effect; % is set by controls: 0 for no effect and ±100 for the full control effect; nearly all actives have a fitted effect of over 20% in size
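Probe: 1-aminoanthracene (50% saturated, PBS). Protein: horse-spleen apoferritin, 10 uM. Incubation: 10 min, room temperature. Detection: 380 nm excitation, 535 nm emission. Analysis: normalized response, four-parameter Hill.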
CBFb-RUNX1 inh = qHTS Assay for Compounds Blocking the Interaction Between CBF-beta and RUNX1 for the Treatment of Acute Myeloid Leukemia | AID 1477, 2009 | 230,000 tested, under 10 active | AlphaScreen CBFb-His/RUNX1-biotin binding, biochemical | Runt-related transcription factor 1 (Homo sapiens) + Core-binding factor subunit beta … | Potency, µM (highest dose often 59.8 µM), for the others: top-dose activity, negative = inhibition, most hits filed as inhibitors; note: % of control where 0% means no effect
Target sequence (Q01196 whole entry, looked up): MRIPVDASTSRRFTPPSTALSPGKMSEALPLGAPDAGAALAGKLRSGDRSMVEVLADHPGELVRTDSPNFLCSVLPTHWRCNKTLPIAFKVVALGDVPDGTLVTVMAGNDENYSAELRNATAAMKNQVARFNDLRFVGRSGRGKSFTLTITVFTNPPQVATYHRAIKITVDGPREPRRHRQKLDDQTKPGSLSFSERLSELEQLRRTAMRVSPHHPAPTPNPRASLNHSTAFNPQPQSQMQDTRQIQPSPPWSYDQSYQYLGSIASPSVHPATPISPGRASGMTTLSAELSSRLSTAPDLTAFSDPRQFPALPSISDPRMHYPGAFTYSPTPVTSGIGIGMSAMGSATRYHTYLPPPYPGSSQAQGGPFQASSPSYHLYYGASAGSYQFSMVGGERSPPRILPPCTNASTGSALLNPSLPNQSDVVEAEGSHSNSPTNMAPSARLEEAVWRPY
Target sequence (Q13951 whole entry, looked up): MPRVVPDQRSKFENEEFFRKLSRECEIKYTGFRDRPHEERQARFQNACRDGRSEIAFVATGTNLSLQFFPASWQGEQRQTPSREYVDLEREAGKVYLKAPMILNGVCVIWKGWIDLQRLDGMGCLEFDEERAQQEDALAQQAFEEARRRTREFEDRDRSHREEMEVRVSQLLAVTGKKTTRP
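Compounds were screened at multiple concentrations against a preformed CBF-beta(His)/RUNX1(biotin) complex (30 nM of each) for 15 min at room temperature, followed by 90 min with nickel and streptavidin beads and AlphaScreen reading.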
ClpP inh valid = qHTS Assay for Activators of ClpP: Hit Validation of Inhibitors; shares compounds with ClpP mod; purified B. subtilis ClpP, FRET-FV substrate cleavage, 20 min; Potency, µM (top dose mostly 57.5 µM), for inactives: at the highest dose activity change, negative = inhibition, most hits filed as inhibitors; 470 tested, 40% active; note: potency is the fitted concentration of half-maximal effect; % is set by controls: 0 for no effect and ±100 for the full control effect; nearly all actives have a fitted effect of over 70% in size
Starred values were filed as active, the others as inactive; u = inconclusive; x = no result given; ! = not confirmed by another sample; [ ] = dose if it differs, or a comment. Unless noted, calls come from the whole dose curve; as a rule, active = well fitted curve in the direction sought with a large enough effect; inconclusive = small, poorly fitted or top-dose-only effect, or another doubt; inactive = no such curve, though single readings can be large; an effect the other way counts as inactive or inconclusive.

SMILES	ClpP mod	N370S GC mod	a7 integrin act	GRP78 ERSR act	Apoferritin bind	CBFb-RUNX1 inh	ClpP inh valid
CCOc1ccc(CC(=O)Nc2c(C(=O)Nc3ccccc3)oc3ccccc23)cc1OCC	231%	5%	11%	-8%	u	2%	u
CC(NC(=O)C1CCN(S(=O)(=O)c2ccc(F)cc2)CC1)c1ccccc1 (stereo not drawn)	u	x	x	-3%	7%	x	-1%
CCCCNC(=O)[C@@H]1CC=C[C@@H]2CCN(C3CCCCC3)C(=O)[C@@H]21	1%	x	x	-4%	x	x	x
Cc1cccc(C)c1NC(=O)COC(=O)COc1ccc2c(C)cc(=O)oc2c1	80%	4%	u	-2%	9%	1%	-28%
COc1nc(-c2ccc(C)cc2)ccc1-c1noc(-c2cccnc2)n1	u	3%	2%	-4%	-12%	0%	19µM*
O=C(NCCN1Cc2ccccc2OC(c2ccsc2)C1)c1ccc2[nH]ccc2c1 (stereo not drawn)	x	x	x	-1%	x	x	x
COCC1CCCN(Cc2ccc3c(c2)CN(C(=O)c2ccc(OC)nc2OC)CCO3)C1 (stereo not drawn)	x	x	x	-5%	x	x	x
Cc1ccc(S(=O)(=O)/N=C(/NC(=S)Nc2cccc(C)c2)c2ccccc2)cc1	2%	28%	30%	4%	-12%	-4%	x
Cn1cc(CN2CCN(c3ncccn3)CC2)c(-c2cccc(Cl)c2)n1	221%	-5%	-10%	-3%	-11%	0%	-1%
CCC1(C2CCN(C(=O)c3ccccc3C(C)=O)CC2)NC(=O)N(CCc2scnc2C)C1=O (stereo not drawn)	x	x	x	-4%	x	x	x
COc1ccc(-c2c(C)nn3c(N4CCN(Cc5ccccc5)CC4)cc(C)nc23)cc1OC	1%	-1%	-18%	0%	0%	-4%	x
COc1cc(=O)n2c(c1C(=O)N(C)Cc1ccsc1)CCN(Cc1cnn(C)c1C)CC2	x	x	x	-2%	x	x	x
O=C(Nc1ccc2nc(SCC(=O)N3CCc4ccccc43)sc2c1)c1ccc(F)cc1	416%	x	x	-1%	-3%	x	24µM*
CC(C)(C)n1ncc2c(=O)n(Cc3ccc(Cl)c(F)c3)cnc21	x	x	x	-3%	x	x	x
Cc1ccc2nc(-c3ccco3)c(Nc3ccccc3)n2c1	3.2µM*!	-12%	0%	-2%	-4%	-7%	u
O=C1CCC[C@@H]2CC(Nc3ccccc3)C[C@@H]3CCN1[C@H]23 (stereo partly drawn)	1%	x	x	-2%	x	x	x
Cc1c(-c2ccccc2)[n+](=O)c(-c2ccco2)c(C)n1[O-]	28µM*	3%	4%	-3%	-8%	9%	x
Cc1cccc(N2CCN(C(=O)c3cn(C4CCCCC4)c(=O)c4c3c3ccccc3n4C)CC2)c1C	8.9µM*	x	x	-2%	93%	x	-23%
O=c1[nH]/c(=C/c2ccc3c(c2)OCO3)c(=O)[nH]/c1=C\c1ccc2c(c1)OCO2	1%	x	x	-3%	x	x	x
Cc1cc(-c2ccnc(-n3ncc(C(=O)NCc4cccnc4)c3C3CC3)n2)c(C)s1	x	x	x	6%	x	x	x
CCOC(=O)C1CCN(c2nc(N)c3c(N)nc(SCC(=O)O)cc3c2C#N)CC1	4%	1%	-2%	-4%	-1%	-28%	x
CCCCN(CCCC)c1ccc(C=Nc2ccc(/C=C/c3ccnc4ccccc34)cc2)cc1C	-2%	x	x	-4%	x	x	x
Cc1cc(C)n(-c2cccc(C(=O)NCC3Cc4cc(Cl)cc(-c5cnccn5)c4O3)c2)n1 (stereo not drawn)	x	x	x	-4%	x	x	x
N#Cc1c(N)sc(=S)c2c1CCN(Cc1ccccc1)C2	x	-1%	x	x	4%	u	x
CCOc1ccc2nc(NC3=NC(C)(C)C=C(C)N3)nc(C)c2c1	-4%	-8%	-55%	-4%	u	-7%	x
SMILES	ClpP mod	N370S GC mod	a7 integrin act	GRP78 ERSR act	Apoferritin bind	CBFb-RUNX1 inh	ClpP inh valid
O=C(Cc1cccs1)Nc1nnc(-c2ccncc2)s1	28µM*	1%	-8%	3%	0%	-3%	x
COc1ccccc1NC(=O)CN1CCCCC1	4µM*	4%	-1%	-4%	-11%	5%	0%
CC(O)COCC1OC2OC3C(COCC(C)O)OC(OC4C(COCC(C)O)OC(OC5C(COCC(C)O)OC(OC6C(COCC(C)O)OC(OC7C(COCC(C)O)OC(OC8C(COCC(C)O)OC(OC1C(OCC(C)O)C2OCC(C)O)C(OCC(C)O)C8OCC(C)O)C(OCC(C)O)C7OCC(C)O)C(OCC(C)O)C6OCC(C)O)C(OCC(C)O)C5OCC(C)O)C(OCC(C)O)C4OCC(C)O)C(OCC(C)O)C3OCC(C)O (stereo not drawn)	2%	x	x	-5%	x	x	x
COc1cc(Cl)c(CC(=O)NO)cc1OC	2%	x	x	x	x	x	x
COc1cc(NS(=O)(=O)c2ccc(N)cc2)nc(C)n1	x	x	x	-3%	x	x	x
COc1cc(-c2cc(C)c3c(OC)ccc(OC)c3n2)cc2c1OCCN(C(=O)C(C)c1n[nH]c(=O)c3ccccc13)C2 (stereo not drawn)	x	x	x	-5%	x	x	x
COC(=O)C1CCCCN1Cc1ccc2c(c1)CN(C(=O)c1csc(-c3cccs3)n1)CCO2 (stereo not drawn)	x	x	x	-2%	x	x	x
Cc1cc(=O)oc2cc(OCC3CC(c4ccc(N(C)C)cc4)=NO3)ccc12 (stereo not drawn)	u	1%	11%	-2%	u	0%	x
Cc1cccc(-n2c(=O)[nH]c3c(C(N)=O)nc(CC(C)C)nc32)c1	10µM*	15%	0%	-3%	-11%	3%	4.9µM*
N#Cc1nc(-c2ccc(COc3ccccc3)o2)oc1NCc1cccnc1	u	x	x	-1%	-8%	x	x
COc1cccc2c1cc1c(=O)n(CC(=O)N3CCN(c4ccccc4F)CC3)nc(C)n12	7.9µM*	x	x	-2%	-3%	x	3.1µM*
Cc1cc(C)n(-c2nc3ccccc3[nH]c2=O)n1	28µM*	u	24%	-2%	-13%	-7%	x
COc1cccc(CNC(=O)c2ccc(NC(=O)CC3SC(N4CCCC4)=NC3=O)cc2)c1 (stereo not drawn)	2.8µM*	x	-15%	2%	x	x	0%

Screening data from PubChem.
